# ± gives the standard deviation of the averaged measurements.
# Experiments:
# DLD1 [1] = experiment: cell viability (CellTiter-Glo) relative to plate median (fraction of plate median); higher = more viable cells; settings: 5 µM; treatment time 24 h; reporter: 7TFP
# Procedure, shortened: (§1)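 Colorectal cancer cell lines stably carrying lentiviral TCF/Wnt firefly luciferase reporters (7TFP or TCF4/Wnt) were plated in 384-well plates and, 24 h later, given library compounds at a final 5 µM for 24 h. Firefly luciferase or CellTiterGlo luminescence was read on parallel plates with a Tecan F500 reader. Each well's signal was normalised to the plate median in webcellHTS2 (additive, without log transformation). Values are the mean of two independent replicates.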
# HCT116 = experiment: as above; settings: 5 µM; treatment time 24 h; reporter: TCF4/Wnt
# Procedure, shortened: as §1
# SW480 [2] = experiment: as above; settings: 5 µM; treatment time 24 h; reporter: 7TFP
# Procedure, shortened: as §1
# DLD1 [3] = experiment: TCF/Wnt firefly luciferase reporter signal relative to plate median (fraction of plate median); higher = higher Wnt reporter signal; settings: 5 µM; treatment time 24 h; reporter: 7TFP
# Procedure, shortened: as §1
# SW480 [4] = experiment: as above; settings: 5 µM; treatment time 24 h; reporter: 7TFP
# Procedure, shortened: as §1
SMILES,cell viability (DLD1 [1]),cell viability (HCT116),cell viability (SW480 [2]),TCF/Wnt firefly luciferase reporter signal (DLD1 [3]),TCF/Wnt firefly luciferase reporter signal (SW480 [4])
CN1[C@@H]2C[C@@H](OC(=O)[C@H](CO)c3ccccc3)C[C@H]1[C@@H]1O[C@@H]12,1.04 ± 0.042,1.07 ± 0.042,0.99 ± 0.0099,1.02 ± 0.1,1.035 ± 0.0071
CNC(=O)Oc1ccc2c(c1)[C@]1(C)CCN(C)[C@@H]1N2C,0.948 ± 0.0071,0.889 ± 0.12,0.966 ± 0.047,1.08 ± 0.12,0.989 ± 0.072
O[C@@H]1C[C@H]2CCC[C@@H](C1)N2Cc1ccccc1,0.9315 ± 0.0035,0.996 ± 0.048,0.949 ± 0.037,1.1 ± 0.042,0.893 ± 0.013
c1ccc2c(c1)[nH]c1cnccc12,0.956 ± 0.041,1.01 ± 0.021,0.9715 ± 0.005,0.892 ± 0.19,0.879 ± 0.065
CN1CCc2cc3c(cc2[C@H]1[C@@H]1OC(=O)c2c1ccc1c2OCO1)OCO3,1.06 ± 0.014,1.07 ± 0.13,1.05 ± 0.05,0.9 ± 0.011,1.045 ± 0.0071
NCCCNCCSP(=O)(O)O,1.02 ± 0.14,1.08 ± 0.071,1.06 ± 0.021,1.1 ± 0.028,1.05 ± 0.035
"CC(=O)C1CCC2C3CCC4C[C@H](O)CCC4(C)C3C[C@H](O)C12C (stereo partly drawn) [DIHYDROXY (3alpha,12alpha)PREGNAN-20-ONE]",1.01 ± 0.042,1.12 ± 0.13,1.1 ± 0.064,0.9925 ± 0.0064,0.9855 ± 0.0021
C[C@@H]1C[C@H](C)C[C@H](C)[C@@H](O)CC(=O)O[C@H]([C@@H]2CCC[C@H]2C(=O)O)C/C=C/C=C(/C#N)[C@H](O)[C@@H](C)C1 [Borrelidin],0.894 ± 0.067,0.817 ± 0.18,1.01 ± 0.02,0.989 ± 0.059,1.06 ± 0.095
COc1cc2c(cc1OC)[C@@]13CCN4CC5=CCO[C@H]6CC(=O)N2[C@H]1[C@H]6[C@H]5C[C@H]43,1.06 ± 0.05,1 ± 0.097,1.04 ± 0.035,0.876 ± 0.096,0.974 ± 0.031
NCC(O)c1ccc(O)cc1 (stereo not given),0.972 ± 0.097,0.923 ± 0.015,0.972 ± 0.011,0.954 ± 0.21,0.943 ± 0.043
CC[C@@]1(O)C[C@H](O[C@H]2C[C@H](N(C)C)[C@H](O)[C@H](C)O2)c2c(cc3c(c2O)C(=O)c2c(O)ccc(O)c2C3=O)[C@H]1C(=O)OC,0.893 ± 0.075,0.548 ± 0.029,1.05 ± 0.042,0.569 ± 0.068,0.711 ± 0.016
CNC1CC(N)C(O)C(OC2OC(CO)C(O)C3OC4(OC(C(N)CO)C(O)C(O)C4O)OC23)C1O (stereo not given),0.983 ± 0.039,0.98 ± 0.029,0.985 ± 0.017,0.979 ± 0.073,0.988 ± 0.011
CC(=O)O[C@H]1C[C@@H](OC(C)=O)C(C)(C)C2C[C@@H](OC(C)=O)[C@]3(C)C(CC[C@@]4(C)[C@H](c5ccoc5)C(=O)[C@H]5O[C@]543)[C@]21C (stereo not given in full),0.99 ± 0.014,1.06 ± 0.19,1.02 ± 0.035,1.2 ± 0.057,1.09 ± 0.078
CN[C@@H]1[C@@H](O)[C@@H](O[C@@H]2[C@@H](O)[C@H](O[C@H]3O[C@H](CN)CC[C@H]3N)[C@@H](N)C[C@H]2N)OC[C@]1(C)O.CN[C@@H]1[C@@H](O)[C@@H](O[C@@H]2[C@@H](O)[C@H](O[C@H]3O[C@H]([C@@H](C)N)CC[C@H]3N)[C@@H](N)C[C@H]2N)OC[C@]1(C)O.CN[C@@H]1[C@@H](O)[C@@H](O[C@@H]2[C@@H](O)[C@H](O[C@H]3O[C@H]([C@@H](C)NC)CC[C@H]3N)[C@@H](N)C[C@H]2N)OC[C@]1(C)O,1.06 ± 0.17,0.997 ± 0.089,1.03 ± 0.063,1.03 ± 0.028,1.04 ± 0.069
CC(C)(C)NCC(O)c1ccccc1Cl (stereo not given),1.045 ± 0.0071,1.04 ± 0.079,1.04 ± 0.028,0.949 ± 0.027,1.06 ± 0.057
